Screening data: PubChem, National Center for Advancing Translational Sciences (NCATS)
A selection: hits, their analogues and other compounds. The true share with any hit is near 0.96%.
A647 autofl – compound fluoresces in the A647 spectral region | Compound fluorescence, A647 channel (570/671 nm), Tris buffer | max dye-equivalent concentration, M | 59,000 tested, under 10 active;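 also: values scaled relative to a standard on each plate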
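Spectral profiling of library compounds in pH 8.0 Tris: 15 min room-temperature incubation, single ex/em pair (570/671 nm), response normalized to Alexa 647 equivalents.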
A488 autofl – compound autofluorescence in A488 spectral region. compound autofluorescence, A488 spectral region, dye equivalency; Compound Type: qHTS ECL - MLSMR. max dye equivalency, M. 59,000 compounds, 0.1% hits
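Read-out: relative fluorescence at 480/540 nm, expressed as Alexa 488 dye-equivalent concentration from a six-point A488 standard included per plate. Conditions: 100 mM Tris, pH 8.0; 15 min incubation, room temperature.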
Fluorescein fluor – compound fluoresces in the fluorescein spectral region; Compound autofluorescence, 480/540 nm, fluorescein-equivalent; active compounds read high; max fluorescein-equivalent concentration, M; 59,000 compounds, 0.91% hits; AID 593; in the data active = max fluorescein-equivalent concentration above about 10 nM; inconclusive = between about 1.1 nM and that limit
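Compounds were pin-transferred into 100 mM Tris buffer, pH 8.0, and incubated 15 min at room temperature. Fluorescence was read at 480 nm excitation/540 nm emission. Signals were normalized to an on-plate six-point fluorescein standard curve as dye-equivalent concentration.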
Rhodamine fluor – compound autofluorescence in rhodamine spectral region; 59,000 compounds, 0.05% hits; max dye-equivalent concentration, M; Rhodamine-region fluorescence, 547/598 nm, Tris buffer; active compounds read high; AID 594; in the data active = max dye-equivalent concentration above about 11 nM; inconclusive = between about 1.1 nM and that limit
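Intensities are converted to rhodamine-equivalent concentration using a six-point rhodamine standard on each plate. Compounds sit 15 min at room temperature in 100 mM Tris buffer, pH 8.0; read uses the 547/598 nm excitation/emission pair.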
TexasRed autofl – Texas Red region autofluorescence | Compound fluorescence, Texas Red channel, 547/618 nm; active compounds read high | max dye-equivalent concentration, M | 59,000 compounds, 0.06% hits | AID 587; in the data active = max dye-equivalent concentration above about 10 nM; inconclusive = between about 1.1 nM and that limit
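Fluorescence at ex 547/em 618 nm, normalized against an on-plate Texas Red standard series to give dye-equivalent concentration per compound concentration. Buffer 100 mM Tris, pH 8.0; 15 min RT incubation before CCD imaging.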
Resorufin autofl – compounds fluorescent in resorufin spectral region; Compound fluorescence, resorufin region 547/598 nm, buffer; active compounds read high; max dye-equivalent concentration, M; AID 588; 59,000 compounds, 0.04% hits
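Compounds in 100 mM Tris, pH 8.0, incubated 15 min at room temperature, then fluorescence read at 547 nm excitation/598 nm emission. Signal converted to dye-equivalent concentration via an on-plate six-point resorufin standard curve, per compound concentration.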
* hit, by the source's call; i = inactive; ? = inconclusive; ! = a repeat was not active. Unless noted, no rule for the calls is given here.

SMILES	A647 autofl	A488 autofl	Fluorescein fluor	Rhodamine fluor	TexasRed autofl	Resorufin autofl
N#Cc1cccc(-c2nc3cnc(Nc4ccccc4)nc3n(C[C@H]3CCCO3)c2=O)c1	1.8e-09	i	1.28e-08M*	i	i	i
COc1cccc(Nc2ncc3nc(-c4cn(C)c5ccccc45)c(=O)n(CCC#N)c3n2)c1	2.5e-08	i	2.42e-08M*	i	i	i
Cn1ccnc1Sc1nc2ccccc2nc1NS(=O)(=O)c1ccccc1	1e-09	i	1.06e-08M*	i	i	i
CSc1ccc(C2C(C#N)=C(N)Oc3c2ccc(=O)c2c(C)oc(C)c32)cc1 (stereo not drawn)	7.5e-09	i	?	i	i	i
COc1cccc(Cn2c(=O)c(-c3cccs3)nc3cnc(N4CCNCC4)nc32)c1	1e-09	i	i	i	i	i
CCCCN(CCCC)c1nc2ccccc2nc1C(C#N)C(=O)NCCCOC (stereo not drawn)	1.62e-08	?	5.73e-08M*	i	i	i
CC(=O)c1c(C)nc2cc(Cl)ccc2c1N	1e-09	i	i	i	i	i
CN(C)C(=O)c1ccc(-c2nc(N(C)C)c3ccccc3n2)cc1	1.13e-08	i	i	i	i	i
CCCn1c(O)c(CN2CCCCC2)c(C)c(C#N)c1=O	1.4e-09	i	1.49e-08M*	i	?	i
Cc1cccc(-n2c(O)c(C=Nc3ccc4c(c3)OCO4)c3ccccc3c2=O)n1	3.03e-08	?	5.84e-08M*	i	i	i
Cc1cc(=O)oc2c(CN3CCC(C)CC3)c(O)c(Cl)cc12	1e-09	i	1.12e-08M*	?	i	i
O=C(Nc1ccc2c(c1)OCO2)C1CCCN(c2nc3ccccc3s2)C1 (stereo not drawn)	4.61e-08	i	?	1.22e-08M*	2.59e-08M*	?
Cc1cccc(OCC(=O)NCC(=O)n2nc(C)cc2C)c1	7.93e-08	i	1.19e-08M*	i	i	i
CCOC(=O)c1sc(N)c(C#N)c1COC(=O)CNC(=O)c1ccccc1	9.1e-09	i	3e-08M*	i	i	i
CN1CCCN([C@@H](c2ccccc2)c2ccc(Cl)cc2)CC1	1.7e-09	i	i	i	i	i
CC(C)COC[C@H](CN(Cc1ccccc1)c1ccccc1)N1CCCC1	2.1e-08	i	?	i	i	i
Cc1noc(C)c1-c1nc(NCc2ccccc2)c2ccccc2n1	9.8e-09	i	i	i	i	i
COc1ccc2nc(N3CCC(C)CC3)c(C#N)cc2c1	1e-09	i	?	i	i	i
C[C@@H]1O[C@H](O[C@@H]2[C@@H](Oc3cc(O)c4c(c3)O[C@H](c3ccc(O)cc3)CC4=O)O[C@@H](CO)[C@@H](O)[C@H]2O)[C@@H](O)[C@H](O)[C@@H]1O	3e-08	i	?	i	i	i
Oc1ccccc1C(Sc1nc2ccccc2s1)Sc1nc2ccccc2s1	4.17e-08	i	?	i	i	i
CCOc1ccc2nc(NS(=O)(=O)c3ccc4c(c3)n(C)c(=O)n4C)sc2c1	1e-09	i	1.17e-08M*	i	i	i
Cc1nn(-c2ccccc2)c(Cl)c1C1C(C#N)=C(N)OC2=C1C(=O)CCC2 (stereo not drawn)	1e-09	i	?	i	i	i
COc1ccccc1NC(=O)c1sc2nc(-c3ccco3)ccc2c1N	1e-09	i	i	i	i	i
CC(CS(=O)(=O)c1cccc2cccnc12)N1CCCCC1 (stereo not drawn)	4.85e-08	i	1.61e-08M*	i	i	i
Cc1csc(NC(=O)c2sc3nc(-c4cccs4)ccc3c2N)n1	1e-09	i	1.42e-08M*	i	i	i
SMILES	A647 autofl	A488 autofl	Fluorescein fluor	Rhodamine fluor	TexasRed autofl	Resorufin autofl
NC(=O)N1c2ccccc2CC(=O)c2ccccc21	1e-09	?	3.26e-08M*	i	i	i
CCOc1cc(-c2ccc(N)c(OCC)c2)ccc1N	1e-09	?	9.79e-08M*	i	i	i
O=C(c1ccco1)[C@@H]1[C@@H]2C(=O)N(c3ccc(Br)cc3)C(=O)[C@@H]2C2c3ccccc3C=CN21 (stereo partly drawn)	4.2e-09	i	?	i	?	i
C=CCOc1cccc(C2C(C(=O)c3ccc(C)o3)=C(O)C(=O)N2c2nccs2)c1 (stereo not drawn)	1.88e-08	?	3.62e-08M*	i	i	i
O=c1c(-c2cc(F)cc(F)c2)nc2cncnc2n1Cc1ccc(F)cc1	3.65e-08	i	?	i	i	i
COC(=O)N1CCC2(CC1)CN(c1ccncc1)C2	4.8e-09	i	?	i	i	i
COc1ccc(-c2nc3cnc(N4CCNCC4)nc3n(CCC#N)c2=O)cc1	9.5e-09	i	i	i	i	i
N[C@H](CS(=O)O)C(=O)O	1.7e-09	i	i	i	?	i
CN(C)c1ncc2nc(-c3cccs3)c(=O)n(CCc3ccccc3)c2n1	1.22e-08	i	i	i	?	i
COc1ccc2nc(N3CCC(O)CC3)c(C#N)cc2c1	1e-09	i	2.31e-08M*	i	i	i
COCCCNC(=O)C(C#N)c1nc2ccccc2nc1N1CCN(Cc2ccccc2)CC1 (stereo not drawn)	3e-08	i	i	i	i	i
COc1ccc(C2C(C(C)=O)=C(C)N=c3s/c(=C/c4ccc5c(c4)OCO5)c(=O)n32)cc1 (stereo not drawn)	1.5e-09	i	1.21e-08M*	i	i	i
CCC1(c2ccccc2)C(=O)NCNC1=O	3.45e-08	i	1.2e-08M*!	i	i	i
C=C1CC[C@@H](O)C/C1=C/C=C1\CCC[C@]2(C)[C@@H]1CC[C@H]2[C@@H](C)CCCC(C)C	1e-09	i	i	i	i	i
CC#C[C@@]1(O)CC[C@@H]2[C@@H]3CCC4=CC(=O)CCC4=C3[C@@H](c3ccc(N(C)C)cc3)C[C@]21C	3e-09	i	i	i	i	i
N#CC1=C(N)SC(N)=C(C#N)C1c1ccnc2ccccc12	4.42e-08	i	?	i	i	i
COc1ccc(-c2ccc(-c3noc(-c4ccccc4C)n3)c(OC)n2)cc1	1e-09	i	1.2e-08M*	i	?	i
CN(C)C=Nc1c(Br)cc(Br)c2nonc12	2.32e-08	?	3.91e-08M*	?	?	?
CC(C)C1Cc2c(C#N)c(N)sc(=S)c2CO1 (stereo not drawn)	3.9e-09	i	1.28e-08M*	i	i	i
COc1ccccc1NC(=O)c1cc2ccccc2o/c1=N\O	4.41e-08	i	?	i	i	i
COc1nccc(Nc2ccccc2)c1C#N	1.69e-08	i	?	i	?	i
O=S(=O)(Cc1ccccc1)N1CCc2ccccc21	7.6e-09	?	3.42e-08M*	2.09e-08M*	2.01e-08M*	1.59e-08M*
O=C(O)[C@@H](O)[C@@H](O)[C@@H](O)[C@@H](O)c1nc2ccccc2s1	9.3e-09	i	i	i	i	i
CC(=O)[C@@H]1[C@H]2[C@@H](C(=O)[C@H]3OC[C@H]2O3)[C@@H]2C=Cc3ccccc3N12	2.05e-08	i	1.09e-08M*	i	?	i
